HP1b chromo inh: inhibitors of HP1-beta chromodomain binding to methylated histone tails; Potency, µM (highest dose often 114 µM), inactives show at the highest dose activity change, negative = inhibition, hits mostly inhibitors; P83916; AlphaScreen HP1-beta / biotin-H3K9me3 peptide binding; actives 0.56% (n = 390,000); note: potency is the fitted concentration of half-maximal effect; nearly all actives have a fitted effect of over 70% in size
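AlphaScreen: HP1-beta (50 nM) preformed 30 min with biotin-H3(1-18)K9me3 peptide (50 nM) in PBS pH 7.4, 0.01% Tween-20. Compound added for 30 min at RT, then streptavidin donor/nickel chelate acceptor beads (10 ug/mL) for 30 min.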
CtBP-E1A blk: inhibitors of CtBP/E1A interaction; AlphaScreen GST-E1A/His-CtBP binding, 1536-well; active compounds read low; activity change, % (no concentration beside the values); actives 0.49% (n = 340,000); in the data active = activity change below about -65%; inconclusive = mostly about -30% to -63%; note: % is set by controls: 0 for no effect and ±100 for the full control effect
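Protein mix (5X: 125 nM each GST-E1A, His-CtBP) was incubated with pinned compound 2 h at 37 deg C in dark, in 50 mM Tris pH 8.0 buffer with 300 mM NaCl. Glutathione donor and nickel acceptor beads followed; AlphaScreen signal read after 1 h.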
G9a inh: blocks human histone lysine methyltransferase G9a | Q96KQ7 | G9a H3K9 monomethylation, AlphaScreen, 2 h | Potency, µM (titrated, usually from 102 µM), inactives show top-dose activity, negative = inhibition, hits mostly inhibitors | actives 8.8% (n = 350,000); note: potency is the fitted concentration of half-maximal effect; % is set by controls: 0 for no effect and ±100 for the full control effect; nearly all actives have a fitted effect of over 75% in size
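Using a bead-based AlphaScreen, monomethylated H3K9 product from 2 h room-temperature reactions (G9a 20 nM, peptide 500 nM, SAM 20 uM) was detected with 0.5 ug/mL rabbit anti-H3K9me1 antibody.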
Six1-Eya2 blk: blocks human Six1 binding to Eya2; activity change, % (no concentration beside the values); actives 0.56% (n = 360,000); AlphaScreen GST-Six1/His-Eya2 binding, biochemical; active compounds read low; AID 651725; Q15475+O00167; in the data active = activity change below about -65%; inconclusive = mostly about -30% to -63%; note: % is set by controls: 0 for no effect and ±100 for the full control effect
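Homogeneous AlphaScreen proximity assay pairing GST-Six1 with His-tagged Eya2 (added as 5X mix: 250 nM and 500 nM) in 50 mM Tris pH 8.0, 300 mM NaCl, 1 mM TCEP. Glutathione donor and nickel acceptor beads; 1 h, 37 °C, dark.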
BAZ2B inh: inhibitors of human BAZ2B bromodomain; Q9UIF8; AlphaScreen BAZ2B-H3K14Ac peptide displacement; Potency, µM (top dose mostly 114 µM), without a hit: at the highest dose activity change, negative = inhibition, hits mostly inhibitors; actives 4.4% (n = 360,000); AID 504333; note: potency is the fitted concentration of half-maximal effect; % is set by controls: 0 for no effect and ±100 for the full control effect; nearly all actives have a fitted effect of over 60% in size
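Compounds, titrated to a top concentration of 110 uM, were incubated 30 min at room temperature with preformed BAZ2B/acetyl-K14 H3 peptide complex (50 nM each). Proximity signal was measured by AlphaScreen after 20 min with beads.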
JMJD2A Tudor: blocks the human JMJD2A Tudor domain; O75164; Potency, µM (doses to about 114 µM), without a hit: top-dose activity change, negative = inhibition, most hits filed as inhibitors; actives 4.4% (n = 390,000); AlphaScreen JMJD2A-Tudor / H3K4me3 peptide binding; AID 504339; note: potency is the fitted concentration of half-maximal effect; % is set by controls: 0 for no effect and ±100 for the full control effect; nearly all actives have a fitted effect of over 50% in size
An asterisk follows results filed as active; ? = inconclusive; . = no result given; ! = a repeat was not active; [ ] = dose if it differs, or a comment. An excerpt weighted towards active compounds, which were near 10% of everything screened. Unless noted, calls come from the whole dose curve; as a rule, active = well fitted inhibition curve with a large enough effect; inconclusive = small, poorly fitted or top-dose-only effect; inactive = no such curve, though single readings can be large or run the other way.

SMILES	HP1b chromo inh	CtBP-E1A blk	G9a inh	Six1-Eya2 blk	BAZ2B inh	JMJD2A Tudor
Cc1ccc(-c2nc(S(=O)(=O)c3ccccc3)c(SCC(=O)NCC3CCCO3)o2)cc1 (stereo not drawn)	6.9%	3.8	35.5µM*	-1.7	-3.2%	-12.9%
CCn1c(C(c2ccccc2)c2ccccc2)n[nH]c1=S	-5.0%	0.6	7.94µM*	-12.1	-7.0%	31.6µM*
CCN(CC)CCNC(C(=O)Nc1cccc(C(C)=O)c1)c1ccccc1 (stereo not drawn)	?	-2.0	?	2.1	56.2µM*	1.12µM*
CCOC(=O)CNC(=O)CSc1nc2sc(C)c(C)c2c(=O)n1C	6.1%	-0.8	44.7µM*	-1.6	-26.5%	-25.2%
O=C(CCCn1c(=S)[nH]c2ccc(Br)cc2c1=O)NCC1CCCO1 (stereo not drawn)	56.6%	2.7	39.8µM*	-1.4	-32.5%	-21.8%
O=C(c1ccccc1)c1ccc(O)c(O)c1O	?	8.3	.	-10.9	.	25.1µM*
Oc1ccccc1N1CCN(CC(O)COCc2ccccc2Cl)CC1 (stereo not drawn)	?	.	10µM*	-7.5	50.1µM*	20µM*
CCCCNc1cc(NC(C)=O)cc2cc(OC)c(OC)cc12	-15.1%	11.0	44.7µM*	-12.7	-35.8%	?
CCOC(=O)CNC(=O)CSc1ccc2nnc(-c3ccc(F)cc3)n2n1	50.4%	-0.2	31.6µM*	-0.7	1.0%	12.4%
c1ccc2c(-c3[nH]ncc3CNCCCn3ncc4ccccc43)cccc2c1	-16.6%	-9.9	.	-7.1	?	20µM*
O=C(CC1C(=O)NCCN1Cc1ccc(-c2ccccc2)cc1)NCc1ccccc1 (stereo not drawn)	28.7%	-0.1	?	-4.7	?	-19.9%
COc1ccc(OC)c(NC(=O)c2cc3cc4ccc(C)cc4nc3s2)c1	35.9%	.	-0.4%[59 µM]	.	2.2%	-4.8%
CCOC(=O)N1CCC(=NNc2ccc(S(N)(=O)=O)cc2[N+](=O)[O-])CC1	28.5%	4.5	?	-9.3	-28.4%	-9.0%
Nc1ccc2nc(-c3cccc(-c4nc5ccc(N)cc5[nH]4)c3)[nH]c2c1	-16.9%[57 µM]	-6.2	22.4µM*	11.7	?	-33.9%
Nc1ccc2nc(C3CCCCC3)[nH]c2c1	12.7%	0.3	?	2.0	56.2µM*	-17.4%
O=C(Nc1nnc(C2=COCCO2)o1)c1ccc(S(=O)(=O)N2CCOCC2)cc1	22.8%	?	50.1µM*	-16.8	.	79.4µM*
COc1ccc(NC(=O)N2CCC(n3c(C)nc4cccnc43)CC2)cc1OC	24.9%	.	6.8%[59 µM]	.	-9.2%	-1.0%
Cc1cc(NC(=O)CCC(=O)N(Cc2ccco2)C2(C(=O)NC3CCCCC3)CCN(C)CC2)no1	-7.6%	-0.6	-0.3%	3.1	3.3%	-11.6%
Cc1c(NC(=S)/C=C2\N(C)c3ccccc3C2(C)C)c(=O)n(-c2ccccc2)n1C	?	-15.2	31.6µM*	-17.6	?	-25.9%
COc1ccccc1OCC(=O)Nc1ccc(N2CCCCC2)cc1	-6.1%	-20.2	22.4µM*	?	?	?
COc1ccc(OC)c(CNc2ncc(-c3cccc([N+](=O)[O-])c3)n2C)c1	14.1µM*	.	28.2µM*	-12.9	50.1µM*	44.7µM*
CC(=NNC(=O)c1ccncc1)c1ccc2ccccc2c1O	34.7%	?	.	?	.	-3.5%
COc1ccc(S(=O)(=O)N(C)C)cc1NS(=O)(=O)c1ccc(F)c(F)c1F	56.6%	0.3	-3.3%[59 µM]	7.5	6.0%	-1.7%
COc1ccc(C(=O)/C=C/c2cn(CC(O)CN3CCc4ccccc43)c3ccccc23)cc1 (stereo not drawn)	-30.9%	.	?	.	?	22.4µM*
CN1CC2(Cc3cc([N+](=O)[O-])ccc31)C(=O)OC(C)(C)OC2=O	7.0%	.	.	.	.	-18.4%
SMILES	HP1b chromo inh	CtBP-E1A blk	G9a inh	Six1-Eya2 blk	BAZ2B inh	JMJD2A Tudor
CC(C)COP(=O)(c1ccc(N(C)C)cc1)C(O)c1ccccn1 (stereo not drawn)	27.0%	-5.7	3.55µM*	-4.1	.	1.26µM*
C[C@@H]1CC2C3CCC4=CC(=O)C=CC4(C)[C@@]3(F)[C@@H](O)CC2(C)[C@@]1(O)C(=O)CO (stereo partly drawn)	.	.	2.51µM*	.	.	.
O=C(O)CCCC(=O)NNc1ncnc2ccccc12	9.5%	4.3	-0.1%[59 µM]	6.5	7.9%	3.16µM*
O=c1[nH]cc(Cc2ccccc2)c(=O)[nH]1	.	3.6	.	-12.8	.	.
c1ccc2[nH]c(C3CC3)nc2c1	-11.3%	-4.3	-0.3%[59 µM]	1.0	-19.4%	-14.6%
C[C@]12CCC3c4ccc(O)cc4CCC3[C@@H]1CCC2=O (stereo partly drawn)	.	.	23.0%[21.5 µM]	.	.	.
COc1ccccc1CNC(=O)CCC(=O)N1Cc2ccccc2Oc2ncccc21	31.5%	.	-0.4%[59 µM]	.	2.7%	-1.6%
O=C1/C(=C\c2ccc(O)c(O)c2)C(c2ccccc2)=NN1c1ccccc1	?	3.8	3.98µM*	-17.2	8.91µM*	14.1µM*
CCOc1ccc(S(=O)(=O)N2CCCC(C(=O)N3CCOCC3)C2)cc1Cl (stereo not drawn)	-4.0%	5.3	16.1%	-1.5	-0.6%	-5.6%
CCN(CC)CCNC(=O)c1ccc2nc(CCc3ccccc3)oc2c1	7.5%[57 µM]	.	-3.4%[59 µM]	.	-3.6%	-22.7%
Cc1ccccc1CNC(=O)c1cnc2sc(N3CCC(C)CC3)nn2c1=O	17.9%	.	-2.3%[59 µM]	.	0.5%	0.0%
CC(C)Cc1ccc(S(=O)(=O)N2CCC(c3ccncc3)CC2)cc1	59.6%	.	0.4%[59 µM]	.	0.0%	-7.0%
Cc1ccc(S(=O)(=O)N2CCOCC2)cc1NC(=O)CN1CCN(C)CC1	14.0%	-0.7	-3.3%[59 µM]	1.9	0.4%	-14.6%
COc1cc(CN2CCNC(=O)C2CC(=O)NCCCC2CCCC2)cc(OC)c1 (stereo not drawn)	20.6%	-9.2	70.8µM*	7.9	-22.0%	-25.8%
COc1ccc(-c2cc(C(=O)Nc3sc4c(c3C(N)=O)CCC(C)C4)no2)cc1 (stereo not drawn)	48.4%	.	-0.8%[59 µM]	.	0.1%	1.4%
CCOc1ccc(S(=O)(=O)N2CCN(C(=O)c3cc(-c4ccccc4)nn3-c3ccccc3)CC2)cc1	10.9%	-24.0	39.8µM*	11.0	-5.8%	-24.8%
CC1(C(=O)NS(=O)(=O)c2ccc(F)cc2F)CCN1C(=O)Cc1ccc(Cl)cc1Cl (stereo not drawn)	.	-3.7	.	2.5	.	.
NC(=O)CCN1CCC(c2nc3ccccc3s2)CC1	-11.0%	-13.7	-8.1%	0.3	0.9%	-16.3%
Cn1cc(C(=O)[C@@H]2CCc3[nH]cnc3C2)c2ccccc21	.	.	-4.1%[12.7 µM]	.	.	.
Cc1onc(-c2c(F)cccc2Cl)c1C(=O)Nc1cccc(S(=O)(=O)NCc2ccco2)c1	-18.3%	0.0	56.2µM*	-2.1	.	-32.9%
OCCN1CCN(c2nc(NCc3ccco3)c3ccccc3n2)CC1	4.9%	-7.2	-8.0%[59 µM]	-4.9	-9.2%	?
O=C(Nc1ccc2c(c1)OCO2)C1CC(=O)N(CCc2ccccc2)C1 (stereo not drawn)	-5.2%	-2.2	16.5%[59 µM]	1.3	?	-34.7%
